# Assay outcomes as filed in PubChem BioAssay.
# Most compounds without a hit are left out; they make up all but 3.9% or so of the library.
# Yeast superoxide: caloric restriction mimetics inhibiting age-related superoxide in yeast | hit rate 0.18% among 330,000 | S. cerevisiae aged cells, superoxide DHE fluorescence; active compounds read low | superoxide response (% of plate mean), % at 10 µM;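 active means superoxide response under a set limit, about three screen SD below normal, cut at about 65% in these data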;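 further: yeast aged for seven days with compound at 30 °C before DHE staining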
# HGIII-sPLA2 inh: Blocks human group III sPLA2 activity; hit rate 0.56% among 370,000; inhibition, % at 12.2 µM; Q9NZ20; QFRET BODIPY PC-A2 liposome hydrolysis, fluorescence; AID 743126;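 active means inhibition above mean plus 3 SD of compounds lying within the high and low control bounds, cut at about 19% in these data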
# PLCg1 inh: blocks human PLC-gamma1 enzyme activity. P19174. purified PLC-gamma1, fluorogenic substrate, fluorescence. hit rate 0.84% among 370,000. inhibition, % at 12.2 µM; in the data active means inhibition above about 9.5%
# PLCb3 inh: blocks human PLC-beta3 enzyme activity; Q01970; Purified PLC-beta3, fluorogenic substrate, fluorescence; inhibition, % at 12.2 µM; hit rate 0.18% among 370,000
# HIF activator: HIF pathway transcriptional activation. AID 1910. hit rate 0.32% among 300,000. activation, % at 7.5 µM (by protocol). U2OS HRE-luciferase reporter, luminescence; normalized: DMSO 0%, desferrioxamine 100%;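 active means mean activation of at least 10% of the iron chelator positive control signal, with at least half of replicates also reaching 10%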
# AHR activator: activators of human aryl hydrocarbon receptor. P35869. AHR-responsive luciferase reporter cells, luminescence. activation, % at 5 µM. hit rate 2.5% among 320,000. AID 2796; in the data active means activation above about 47%
# Target sequence (P35869 whole entry, looked up): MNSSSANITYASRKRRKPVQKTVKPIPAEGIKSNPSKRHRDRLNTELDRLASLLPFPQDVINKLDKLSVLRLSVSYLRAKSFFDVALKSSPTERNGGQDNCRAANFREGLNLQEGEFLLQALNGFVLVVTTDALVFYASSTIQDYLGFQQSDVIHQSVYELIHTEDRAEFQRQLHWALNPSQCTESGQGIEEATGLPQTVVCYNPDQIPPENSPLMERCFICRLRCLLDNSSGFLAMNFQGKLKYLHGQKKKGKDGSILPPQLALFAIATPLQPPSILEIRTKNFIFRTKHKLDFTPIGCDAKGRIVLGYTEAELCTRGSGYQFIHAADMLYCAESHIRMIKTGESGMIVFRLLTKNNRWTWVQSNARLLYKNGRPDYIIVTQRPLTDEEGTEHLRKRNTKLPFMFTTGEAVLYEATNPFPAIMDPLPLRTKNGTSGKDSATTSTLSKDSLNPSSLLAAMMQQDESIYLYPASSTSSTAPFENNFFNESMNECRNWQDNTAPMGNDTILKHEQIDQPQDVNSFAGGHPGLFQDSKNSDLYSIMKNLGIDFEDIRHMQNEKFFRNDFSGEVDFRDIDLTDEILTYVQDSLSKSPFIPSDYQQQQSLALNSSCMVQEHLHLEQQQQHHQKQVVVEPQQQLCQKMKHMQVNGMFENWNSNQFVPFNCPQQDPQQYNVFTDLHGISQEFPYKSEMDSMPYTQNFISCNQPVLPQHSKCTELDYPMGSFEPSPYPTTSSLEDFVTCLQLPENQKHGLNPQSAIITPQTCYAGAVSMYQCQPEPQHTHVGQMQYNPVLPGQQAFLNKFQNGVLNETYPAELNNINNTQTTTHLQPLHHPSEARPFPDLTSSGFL
# PLCgamma1 ctr: PLC-gamma1 inhibition, counter-screen for PLC-beta3 hits. shares compounds with PLCg1 inh. purified PLC-gamma1, fluorogenic substrate, fluorescence. AID 743258. hit rate 3.1% among 3,300. inhibition, % at 12.3 µM; in the data active means inhibition above about 9.5%
# PLCbeta3 conf: confirmation of human PLC-beta3 inhibitors; inhibition, % at 12.3 µM; shares compounds with PLCg1 inh; purified PLC-beta3, fluorogenic substrate fluorescence; hit rate 1% among 3,300
# Numbers stand for hits; – = inactive; · = no result given. Unless noted, no stated cut-off is given here; in the data, active means inhibition above about 11%; inactive means the rest.
SMILES,Yeast superoxide,HGIII-sPLA2 inh,PLCg1 inh,PLCb3 inh,HIF activator,AHR activator,PLCgamma1 ctr,PLCbeta3 conf
CN(C(=O)CCS(=O)(=O)c1ccc2c(c1)oc(=O)n2C)C1CCCCC1,–,–,14,–,–,–,–,–
Cc1ccccc1N1CCN(C2=Nc3ccccc3Sc3ccccc32)CC1,·,–,–,–,·,·,·,·
C=CCn1c(-c2cc(OC)cc(OC)c2)n[nH]c1=S,–,–,–,–,–,–,·,·
Cc1ccc(S(=O)(=O)N2[C@H](CC(=O)c3cccc4ccccc34)OC[C@@H]2C(C)C)cc1,·,–,–,–,·,·,·,·
C/C(=N/NC(=O)c1cccs1)c1ccc(NC(=O)COc2ccc(Cl)cc2Cl)cc1,–,–,–,12,–,–,–,–
C=CCNc1nc(Cl)nc(Nc2ccccc2)n1,–,–,11,–,–,–,–,–
Cc1nc2ccc(NS(=O)(=O)c3ccc(Br)cc3)cc2s1,–,–,–,–,·,–,·,·
CN1CCN(NC(=O)c2cc(S(=O)(=O)N3CCOCC3)c(Cl)cc2Cl)CC1,–,–,–,–,–,–,·,·
CS(=O)(=O)N1CCC(C(=O)NCc2ccc(Cl)cc2)CC1,–,–,11.5,–,–,–,–,–
CC1(CC(=O)N/N=C/c2cc([N+](=O)[O-])c(O)cc2O)OCCO1,–,–,9.6,–,–,–,13.0,–
COc1cc2cc(-c3ccc(O)cc3O)nc(C)c2cc1OC,–,–,13.4,–,–,48.1,–,–
O=C(CSc1ncccc1-c1nc2ccccc2[nH]1)NCc1ccco1,–,–,–,–,–,–,·,·
CCCCOc1ccc(C(=O)NC2CCCCN(Cc3cccc(C(F)(F)F)c3)C2=O)cc1 (stereo not given),·,–,10,–,·,·,–,–
CCn1c(=O)c([N+](=O)[O-])c(N2CCSCC2)c2ccccc21,–,–,11.7,–,–,–,–,–
CC(C)Cn1c(SCC(=O)N2CCCc3ccccc32)nc2ccccc2c1=O,–,–,11,–,–,–,–,–
S=c1nc(Cc2ccccc2)[nH]c2ccccc12,–,–,–,–,–,–,·,·
Cc1cc(OCc2nc(N)nc(N)c2-c2ccc(Cl)c(Cl)c2)ccc1[N+](=O)[O-],·,–,13,–,·,·,–,–
O=C1C=C(O)c2c(O)cc(O)c(O)c2C1=O,–,–,31,15,–,–,–,–
O=C(COC(=O)c1ccccc1SCC(=O)N1CCCC1)NCc1ccc(F)cc1,·,–,–,–,·,·,·,·
CCO[C@H]1OC(C(=O)N2CCN(Cc3ccc4c(c3)OCO4)CC2)=C[C@@H](c2csc3ccccc23)[C@@H]1CCCO,–,–,–,11,–,–,–,–
C=CCNC(=O)N1CCCC(C(=O)c2cccc(Cl)c2)C1 (stereo not given),–,–,–,–,–,–,·,·
O=C(N/C=N/O)C1=NOC(CNc2ncc(C(F)(F)F)cc2Cl)C1 (stereo not given),–,–,10,–,–,–,–,–
C=CCn1c(Cc2cccs2)nnc1SCC(=O)Nc1cccc2ccccc12,·,–,–,–,·,·,·,·
Cc1ccccc1-c1cc2nc(C)c(C)c(=O)n2[nH]1,–,–,–,–,–,·,·,·
NC(=O)C1(N2CCCCC2)CCN(Cc2ccccc2Cl)CC1,–,–,–,11,–,–,–,–
SMILES,Yeast superoxide,HGIII-sPLA2 inh,PLCg1 inh,PLCb3 inh,HIF activator,AHR activator,PLCgamma1 ctr,PLCbeta3 conf
O=C(CCc1nnc(Cc2c[nH]c3ccccc23)o1)NC1CCCC1,–,–,12,–,–,–,–,–
CCOC(=O)N1CCN(C(=O)c2ccc(Cn3c(=S)[nH]c4cc5c(cc4c3=O)OCO5)cc2)CC1,–,–,12,–,–,–,–,–
O=[N+]([O-])c1ccc(C(=S)N2CCN(Cc3ccccc3)CC2)cc1,–,–,10,–,–,–,–,–
CC(=NOC(=O)c1ccc(Cl)cc1)c1nccs1,·,–,16,–,·,·,–,–
COc1cccc(CN(C)C(=O)COc2cccc3c2OC(C)(C)C3)c1OC,·,–,13,13,·,·,–,–
Cc1cccc(NC(=S)N(Cc2cccc(Br)c2)CC2CCC(C(=O)O)CC2)c1 (stereo not given),–,–,11,–,–,–,–,–
CC(C)CNC(=O)C1(C)CCCCCN1C(=O)c1cccnc1 (stereo not given),·,–,–,–,·,·,·,·
Cc1ccc(S(=O)(=O)CCC(=O)Nc2nnc(-c3ccc(F)cc3)o2)cc1,–,–,–,–,–,–,·,·
CS(=O)(=O)n1nc(OC(=O)c2cccs2)cc1N,·,–,12,–,–,–,–,–
O=C(Cn1c(CO)nc2ccccc21)NCc1ccc2c(c1)OCO2,–,–,–,–,–,–,·,·
COc1ccc(C(=O)OCCN2CCN(C3=NS(=O)(=O)c4ccccc43)CC2)cc1OC,–,–,–,–,–,–,·,·
CC1=CC2(C)NC(=O)C(C)C12 (stereo not given),·,–,–,–,·,·,·,·
COC(=O)[C@]12C[C@H](CC(=O)NCc3ccc(C)o3)C(=O)N(CCc3ccc(OC)c(OC)c3)C1=C[C@H](C(C)C)O[C@@H]2C1CC1,·,–,–,–,·,·,·,·
COc1ccccc1CNC(=O)C1CCC(=O)N(CCCN2CCCC2=O)C1 (stereo not given),–,–,9.9,–,–,–,–,–
O=C(NCc1ccco1)c1ccc(CNc2c(N3CCCCC3)c(=O)c2=O)cc1,–,–,–,11,–,–,–,–
Cc1ccc(N2C(=O)C3C(C2=O)C(C(=O)c2ccc(Cl)cc2)N2CCCC32)cc1 (stereo not given),–,–,–,–,–,–,·,·
C#CCN(C)CC/C=C1\c2ccccc2CSc2ccccc21,–,–,10.0,–,–,–,–,–
COc1ccc(NC(=O)c2sc3ncnc(N4CCN(c5ccccn5)CC4)c3c2C)cc1Cl,–,–,–,–,–,–,·,·
C[C@H]1[C@@H](OC(=O)N2CCCC2)CC[C@@]23CCCN2C(=O)CCC[C@@H]13,·,–,–,–,·,·,·,·
C[C@@H]1CCC[C@@]2(O[C@@H](CCO)C[C@H](O)[C@H]2O)O1,–,–,11.9,–,–,–,–,–
C=CCNC(=O)C1CCN(c2cncnc2)CC1,·,–,–,–,·,·,·,·
O=C1COc2ccccc2N1Cc1ccc(Cl)cc1,–,–,–,–,–,–,·,·
CCC(CC)C(=O)Nc1c2c(nn1-c1ccc(OC)cc1)CS(=O)C2 (stereo not given),–,–,12,–,–,–,–,–
CCc1ccc(Nc2n[n+](-c3ccccc3)c(-c3ccc(OCc4ccccc4)cc3)s2)cc1,–,–,–,–,–,–,·,·
COc1ccc(S(=O)(=O)n2nc(OC(=O)c3cccs3)cc2N)cc1,–,–,–,–,–,–,·,·
O=C(COC(=O)[C@@H]1CC(O)CN1S(=O)(=O)c1ccc2c(c1)OCCO2)Nc1ccccc1F (stereo not given in full),–,–,–,–,–,–,·,·
